# Assay results taken from PubChem BioAssay.
# A number with no mark means an inactive call. For some of these results: Measured potencies and affinities stand elsewhere. The source made the active and inactive calls. Unless noted, no rule for the calls is given here.
# Assays:
# [1] = antimalarial activity against Dd2 strain (AID 2302;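 active = growth inhibition above 50% at the single 2 µM test dose, taken to imply half-maximal potency below 2 µM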;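 also: 0% = DMSO untreated growth and 100% = chloroquine plus artemisinin killed control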); details: P. falciparum Dd2 in RBCs, LDH growth readout, 72 h; at 2 µM; stronger effect = higher value
# [2] = human hepatoma cell viability loss – ATP luminescence, cytotoxicity control for P. falciparum antimalarial project, primary screen (AID 2303;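 active = inhibition above 50%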;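 also: 0% = DMSO wells and 100% = digitonin-killed cells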); details: HepG2 viability, 24-48 h, at 10 µM, stronger effect = higher value
# [3] = target: L-lactate dehydrogenase (Plasmodium falciparum (isolate CDC / Honduras)) (UniProt Q27743); assay: PfLDH activity inhibition – cell lysate, 3D7 strain, counter-screen for P. falciparum growth inhibition project (AID 2304);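 also: 0% = vehicle and 100% = reference inhibitor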; details: P. falciparum 3D7 crude extract, LDH APAD/NBT absorbance; at 2 µM; stronger effect = higher value
# [4] = inhibition of 3D7 malaria parasite growth – strain 3D7 (AID 2306);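 also: 0% = DMSO wells and 100% = chloroquine plus artemisinin control wells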; details: P. falciparum 3D7 erythrocytic growth, LDH absorbance, 72 h; at 2 µM; stronger effect = higher value
# [5] = target: Calcium-dependent protein kinase 1 (Plasmodium falciparum (isolate 3D7)) (UniProt P62344); assay: PfCDPK1 kinase inhibitors, biochemical, TCAMS library (AID 1159585; cut-off not given, nearly all actives have IC50 up to about 0.98 µM;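 also: inhibitors leave more ATP so luminescence rises with inhibition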); details: recombinant PfCDPK1, Kinase-Glo ATP depletion luminescence
# [6] = target: Plasmodium falciparum protein kinase 6 (PK6, PF3D7_1337100) (UniProt Q8IDW1); assay: PfPK6 kinase inhibitors, biochemical, TCAMS library (AID 1159586); details: recombinant PfPK6, Kinase-Glo ATP depletion luminescence
# [7] = target: Protein kinase 7 (PK7), Plasmodium falciparum 3D7 (PF3D7_0213400) (UniProt Q7YTF7); assay: inhibition of Plasmodium PK7 catalytic activity – biochemical, TCAMS antimalarial set, Kinase-Glo luminescence (AID 1159587); details: recombinant PfPK7, Kinase-Glo ATP depletion luminescence
# [8] = target: Calcium-dependent protein kinase 4 (Plasmodium falciparum (isolate 3D7)) (UniProt Q8IBS5); assay: PfCDPK4 kinase inhibitors, biochemical, TCAMS library (AID 1159588; cut-off not given, nearly all actives have IC50 up to about 0.91 µM); details: recombinant PfCDPK4, Kinase-Glo ATP depletion luminescence
# Chain of Calcium-dependent protein kinase 4 (Plasmodium falciparum (isolate 3D7)) (Q8IBS5 whole entry, looked up): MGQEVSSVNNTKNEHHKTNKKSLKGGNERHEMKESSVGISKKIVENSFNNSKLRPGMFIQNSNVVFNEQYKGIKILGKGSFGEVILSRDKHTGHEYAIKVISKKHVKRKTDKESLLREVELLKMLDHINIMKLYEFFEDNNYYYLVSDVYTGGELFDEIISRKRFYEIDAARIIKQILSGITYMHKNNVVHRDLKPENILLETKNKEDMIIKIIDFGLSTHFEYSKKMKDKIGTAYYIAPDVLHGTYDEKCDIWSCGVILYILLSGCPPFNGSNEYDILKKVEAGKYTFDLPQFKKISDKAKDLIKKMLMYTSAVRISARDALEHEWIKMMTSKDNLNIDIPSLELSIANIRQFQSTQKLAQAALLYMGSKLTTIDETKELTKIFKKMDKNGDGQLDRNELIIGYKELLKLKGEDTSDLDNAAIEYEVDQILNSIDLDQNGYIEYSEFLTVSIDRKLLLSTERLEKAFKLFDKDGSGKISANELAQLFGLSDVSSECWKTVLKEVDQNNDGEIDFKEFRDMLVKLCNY
# Chain of Protein kinase 7 (PK7), Plasmodium falciparum 3D7 (PF3D7_0213400) (Q7YTF7 1-343): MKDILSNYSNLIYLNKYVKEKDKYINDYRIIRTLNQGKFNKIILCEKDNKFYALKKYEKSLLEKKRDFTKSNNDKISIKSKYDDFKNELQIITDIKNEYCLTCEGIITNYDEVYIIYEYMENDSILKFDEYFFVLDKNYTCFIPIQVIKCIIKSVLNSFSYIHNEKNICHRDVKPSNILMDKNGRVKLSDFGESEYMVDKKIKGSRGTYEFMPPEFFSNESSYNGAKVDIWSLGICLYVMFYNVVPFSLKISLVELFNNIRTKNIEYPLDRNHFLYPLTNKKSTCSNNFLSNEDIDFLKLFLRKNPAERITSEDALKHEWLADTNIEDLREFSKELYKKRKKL
# Chain of Calcium-dependent protein kinase 1 (Plasmodium falciparum (isolate 3D7)) (P62344 whole entry, looked up): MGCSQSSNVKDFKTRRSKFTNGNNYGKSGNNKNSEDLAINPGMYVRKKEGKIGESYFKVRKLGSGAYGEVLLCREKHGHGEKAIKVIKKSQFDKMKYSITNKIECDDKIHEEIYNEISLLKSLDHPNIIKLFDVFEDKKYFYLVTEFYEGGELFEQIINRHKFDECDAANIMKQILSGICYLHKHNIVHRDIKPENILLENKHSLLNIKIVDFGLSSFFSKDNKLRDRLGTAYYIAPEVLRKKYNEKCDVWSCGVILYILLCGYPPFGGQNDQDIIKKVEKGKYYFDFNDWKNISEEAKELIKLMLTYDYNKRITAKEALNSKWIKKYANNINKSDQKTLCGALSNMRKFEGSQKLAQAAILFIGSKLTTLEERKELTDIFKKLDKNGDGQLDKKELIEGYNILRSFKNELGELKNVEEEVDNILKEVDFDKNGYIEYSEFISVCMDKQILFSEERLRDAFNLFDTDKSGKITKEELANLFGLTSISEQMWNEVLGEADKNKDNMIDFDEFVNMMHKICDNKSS
# Chain of L-lactate dehydrogenase (Plasmodium falciparum (isolate CDC / Honduras)) (Q27743 whole entry, looked up): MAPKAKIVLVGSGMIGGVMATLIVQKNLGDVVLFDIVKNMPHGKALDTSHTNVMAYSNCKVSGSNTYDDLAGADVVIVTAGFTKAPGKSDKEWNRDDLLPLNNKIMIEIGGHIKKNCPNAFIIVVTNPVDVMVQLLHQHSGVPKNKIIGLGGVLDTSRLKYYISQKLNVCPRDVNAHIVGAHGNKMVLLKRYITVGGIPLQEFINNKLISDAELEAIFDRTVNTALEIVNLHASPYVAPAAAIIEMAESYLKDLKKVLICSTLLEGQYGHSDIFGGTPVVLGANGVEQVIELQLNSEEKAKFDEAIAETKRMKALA
# Chain of Plasmodium falciparum protein kinase 6 (PK6, PF3D7_1337100) (Q8IDW1 1-305): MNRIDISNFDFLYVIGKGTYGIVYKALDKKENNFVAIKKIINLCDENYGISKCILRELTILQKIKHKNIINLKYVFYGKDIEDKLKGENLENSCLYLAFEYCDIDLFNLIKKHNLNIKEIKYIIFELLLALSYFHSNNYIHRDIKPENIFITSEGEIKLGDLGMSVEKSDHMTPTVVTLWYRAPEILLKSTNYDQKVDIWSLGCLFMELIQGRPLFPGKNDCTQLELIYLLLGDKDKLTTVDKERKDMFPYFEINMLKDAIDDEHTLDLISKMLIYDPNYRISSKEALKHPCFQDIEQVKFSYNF
Structure (SMILES),growth inhibition [1],inhibition [2],inhibition [3],growth inhibition [4],outcome [5],outcome [6],outcome [7],outcome [8]
Cc1nc(NCc2ccccc2)cc(NCC(O)c2ccc(O)cc2)n1 (stereo not given),10%,5%,-2%,85% (active),inactive,inactive,inactive,inactive
O=C(Cn1c(CCc2cccc(F)c2F)nc(=O)c2ccccc21)N(CCN1CCCC1)Cc1ccc(-c2ccc(C(F)(F)F)cc2)cc1,37%,63% (active),-1%,101% (active),inactive,inactive,inactive,inactive
COc1ccc(-c2nc(NC(=O)Cc3ccc4c(c3)OCCO4)sc2C)cc1,99% (active),0%,2%,100% (active),inactive,inactive,inactive,inactive
CC(C)c1ccc(N(CC(=O)N/N=C/c2ccc(C(F)(F)F)cc2)S(=O)(=O)c2ccc(C(F)(F)F)cc2)cc1,44%,2%,3%,91% (active),inactive,inactive,inactive,inactive
CS(=O)(=O)NCCCNCc1ccc(-c2ccc(-c3nc4ccc(F)cc4[nH]3)cc2)cc1,97% (active),17%,-1%,100% (active),inactive,inactive,inactive,inactive
Cc1ccccc1N1CCN(c2ccc(C(=O)NC(C)C)cn2)CC1,91% (active),13%,-2%,89% (active),inactive,inactive,inactive,inactive
CCCC(C)NC(=O)[C@H](Cc1ccccc1)NC(=O)c1ccc(O)c(-c2ccc(OC)cc2)c1 (stereo not given in full),1%,12%,2%,85% (active),inactive,inactive,inactive,inactive
CCOc1c(CNCCCNc2nc3ccccc3[nH]2)cc(Br)cc1OC,0%,29%,2%,99% (active),inactive,inactive,inactive,inactive
O=C(c1ccccc1)N1CCC(CN2CCOC(c3ccccc3)(c3ccccc3)C2)CC1,95% (active),14%,1%,94% (active),inactive,inactive,inactive,inactive
Cc1c(F)cc(C(=O)NC2CC2)cc1-c1ccc2c(cnn2S(=O)(=O)c2ccc(F)c(F)c2)c1,76% (active),49%,-2%,91% (active),inactive,inactive,inactive,inactive
CCOc1cc(Cc2cnc(N)nc2N)cc(OCC)c1OCC,0%,-1%,5%,97% (active),inactive,inactive,inactive,inactive
Cc1[nH]c(C)c(-c2ccc(Oc3ccc(OC(F)(F)F)cc3)cc2)c(=O)c1I,96% (active),3%,-3%,95% (active),inactive,inactive,inactive,inactive
COc1ccc2nccc([C@@H](O)CN3CCC(NCc4cc5cccc(OCc6ccccc6)c5[nH]4)CC3)c2c1,40%,13%,1%,101% (active),inactive,inactive,inactive,inactive
COc1ccc(C2CCN(CCN3CCC(NC(=O)c4ccc(-c5cccc(C(F)(F)F)c5C(F)(F)F)cc4)CC3)CC2)c(OC)c1,61% (active),35%,-4%,102% (active),inactive,inactive,inactive,inactive
CCC(c1ccccc1)c1nn2c(-c3cccs3)nnc2s1 (stereo not given),95% (active),10%,-4%,97% (active),inactive,inactive,inactive,inactive
CO/C(=C\C=C/c1cc2cc(Cl)c(Cl)cc2[nH]1)C(=O)NC1CC(C)(C)N(C)C(C)(C)C1,34%,65% (active),-1%,93% (active),inactive,inactive,inactive,inactive
c1ccc(Oc2ccc(Nc3ccnc4cc(-c5cccc(CNCCN6CCOCC6)c5)ccc34)cc2)cc1,98% (active),12%,7%,102% (active),inactive,inactive,inactive,inactive
CC1CCCN(C(=O)C(C)Nc2cc(Cl)ccc2N2CCOCC2)C1 (stereo not given),96% (active),-1%,-5%,101% (active),inactive,inactive,inactive,inactive
Cc1cc(=O)[nH]c(-n2nc(C)cc2NC(=O)C2(c3ccc(Cl)cc3)CCCC2)n1,97% (active),30%,5%,96% (active),inactive,inactive,inactive,inactive
CC(C)NCc1ccc(-c2ccc(NC(=O)c3ccc(C#N)cc3)cc2)cc1,0%,23%,-2%,90% (active),inactive,inactive,inactive,inactive
